Data on eleven compounds can be found in PubChem BioAssay (EPA / NIEHS).

Calls of active or inactive are those of the source. How the source made its calls: active means hit-call score of the fitted dose curve at least 0.9, where 1 is the maximum; inactive means score below 0.9.

A short description of the assay: CCTE_Padilla_ZF_Score.General: CCTE's 144 Hour Post-fertilization zebrafish Assay Score for General Malformation, Padilla Lab (AID 2284411). As to the method: CCTE_Padilla_ZF_Phenotype_Score is a whole embryo, multiplexed assay using zebrafish ova exposed for 144 hours post fertilization on a 96-well plate.CCTE_Padilla_ZF_Score.General is one of one assay component(s) measured or calculated from the CCTE_Padilla_ZF_Phenotype_Score assay. It is designed to make measurements of zebrafish development as detected with brightfield microscopy of developing zebrafish embryos.Data from the assay component CCTE_Padilla_ZF_Score.General was analyzed into 1 assay endpoints. This assay endpoint, CCTE_Padilla_ZF_Score.General, was analyzed in the positive analysis fitting direction relative to DMSO as the negative control and baseline of activity. Using a type of viability reporter, gain-of-signal activity can be used to understand changes in developmentals as they relate to the whole embryo. To generalize the intended target to other relatable targets, this assay endpoint is annotated to the zebrafish development intended target family, where the subfamily is embryonic morphogenesis.
Zebrafish husbandry: Wild type adult zebrafish (Danio rerio; undefined outbred stock obtained from Aquatic Research Organisms, Hampton, NH, 03842) were housed in an AAALAC-approved animal facility at 28C with a 14:10 h light: dark cycle (lights on at 08:30 h). Adult fish (2-3 females per male; density = 15-20 adults per tank) were kept in one of several 9-liter (L) flow-through colony tanks (Aquaneering Inc., San Diego, CA). All adults in a colony tank were placed in a 2 L (static) breeding tank (Aquatic Habitats, Apopka, FL) one hour prior to light onset. Typically, adults from two to three colony tanks were mated on the same day. Two hours after light onset the adults were returned to the colony tank. All embryos were gathered from each breeder tank, pooled, and placed in a 28C water bath for 2 h, followed by two washes with 0.06% bleach (v/v) in 10% Hanks' Balanced Salt Solution (13.7 mM NaCl 0.54 mM KCl, 25 uM Na2HPO4, 130 uM CaCl2 100 um MgSO4 and 420 um NaHCO3,), hereafter referred to as Hanks' solution, for 5 min in order to remove any residual bacteria or fungi. Immediately following washing, the embryos were examined, and healthy embryos were separated from dead or unfertilized eggs and moved into fresh Hanks'. Chemical exposures: Zebrafish embryos were exposed in 96-well plates. Between 6- and 8-hours post fertilization (hpf), healthy embryos (with chorions) were transferred, one embryo per well, into 96 well (0.5 mL) microtiter plates (Cell Culture-Treated, Flat-Bottom Microplate 96 well [Corning Costar, Kennebunk, ME; Cat 09-761-145]) filled with 200 uL of Hanks' solution. A random number generator was used to assign the order in which the rows of embryos were plated in 96 well plates each week. After plating, the embryos were dosed with 0.8 uL of the chemical dosing solution then immediately sealed with AlumaSeal II (Excel Scientific Inc, Victorville, CA) to prevent volatilization of the chemicals, and then placed in a leakproof secondary container. These containers were placed in an incubator maintained on a 14:10 h light: dark cycle at 26C for rearing. On 5 dpf, live larvae were gently moved out of the plate with test chemicals and into a new 96 well mesh plate (Millipore Corp., Bedford, MA) with just the Hanks' solution. Once within the mesh well plate, the animals were rinsed with 400 uL of fresh Hanks' three times, and then the plates were covered with a non-adhesive material (Microseal A, BioRad, Hercules, CA), plate lid added, and then plate sides wrapped in Parafilm (PM992, Bermis Company, Neenah, WI), and returned to the incubator. […]
As for `OC(O)(C(F)C(O)(O)C(F)(F)F)C(F)(F)F`, the AC50 was 32.4 µM (active).
`O=S(=O)(O)CCC(F)(F)C(F)(F)C(F)(F)C(F)(F)C(F)(F)C(F)(F)F`: the call was inactive.
For `O=C(Cl)C(F)(F)C(F)(F)C(F)(F)C(=O)Cl`, the compound was classed as inactive.
For `FC(F)C(F)(F)COCC1CO1` (stereo unspecified), the concentration at half-maximal activity (AC50) was 9.44 µM (active).
As for `C[Si](C)(C)C(F)(F)C(F)(F)C(F)(F)F`, the compound was called inactive.
In the case of `S=P(N1CC1)(N1CC1)N1CC1`, the call was inactive.
Consider `OCCC(F)(F)C(F)(F)C(F)(F)C(F)(F)F`, for which the call was inactive.
Still for that read-out and setting: the result for `FC(F)(F)C(F)(F)C(F)(F)C(F)(F)C(F)(F)C(F)(F)I` reads “inactive”.
Turning to `FC(F)=C(F)C(F)(F)C(F)(F)C(F)(F)C(F)(F)C(F)(F)C(F)(F)F`, the outcome was inactive.
With `NCC(F)(F)C(F)(F)C(F)(F)C(F)(F)F`, the outcome was inactive.
On to `FC(F)(F)COC(OCC(F)(F)F)OCC(F)(F)F`, for which the call was inactive.
